From the supplement of paper PMC10646978
± gives the standard deviation.

How the values were obtained:
Conditions in all cases: modulator concentration 10 µM
[1] = test system: RAW-Dual (murine macrophage reporter line); assay: NF-kB reporter (SEAP) activity fold change vs agonist alone; higher = enhanced NF-kB activity
Outline: (§1)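 RAW-Dual murine macrophage reporter cells were seeded at 50 000 per well in 384-well plates and pre-incubated 1 hour at 37 °C with compound pin-transferred to 10 μM final. After 1 hour, a PRR agonist was added and cells incubated overnight. Supernatant NF-κB (SEAP, QUANTI-Blue, 620 nm absorbance) and IRF (Lucia luciferase, QUANTI-Luc, luminescence) signals were divided by the mean agonist-only control on the same plate to give fold change. Two replicate plates were averaged, with errors by propagation.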

[2] = test system: RAW-Dual (murine macrophage reporter line); assay: IRF reporter (Lucia luciferase) activity fold change vs agonist alone; higher = enhanced IRF activity
Outline: as §1

[3] = test system: RAW-Dual (murine macrophage reporter line); assay: viability score (confluency relative to resting cells, overnight) (fraction); higher = more viable, active = viable (0.7 or more)
Outline: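 RAW-Dual macrophages in 384-well plates were incubated overnight with compound, final concentration 10 μM. Confluency images from IncuCyte were processed in IncuCyte software into two masks covering all imaged wells. The viability score is each well's confluency relative to resting cells, and a compound met the cutoff when both masks exceeded 70% of resting cells.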

[4] = agonist: CpG ODN 1826 0.5 ug/mL

Row | SMILES | NF-kB reporter [1, 4] | NF-kB reporter ([1]; agonist: LPS 0.1 ug/mL) | NF-kB reporter ([1]; agonist: MPLA […]) | IRF reporter ([2]; agonist: 3'3'-cGAMP 10 ug/mL) | IRF reporter ([2]; agonist: LPS 0.1 ug/mL) | IRF reporter ([2]; agonist: MPLA […]) | viability score [3]
1 | CCNc1cc(C)nc(Nc2ccc(NC(=O)c3ccc(OC)c(OC)c3)cc2)n1 | 0.118 ± 0.0094 | 1.32 ± 0.11 | 1.74 ± 0.17 | 0.72 ± 0.023 | 1.19 ± 0.18 | 1.29 ± 0.27 | 0.977 (active)
2 | O=C(C=Cc1ccccc1)NC(NC(=S)Nc1cccc2cccnc12)C(Cl)(Cl)Cl (centres undefined) | 0.507 ± 0.089 | 0.575 ± 0.067 | 0.624 ± 0.048 | 0.452 ± 0.027 | 1.01 ± 0.1 | 1.13 ± 0.25 | 1.01 (active)
3 | Cc1cccc(C(C)C)c1NC(=O)c1ccccc1Br | 0.951 ± 0.16 | 0.956 ± 0.085 | 0.953 ± 0.074 | 0.988 ± 0.044 | 1.28 ± 0.23 | 1.14 ± 0.12 | 0.971 (active)
4 | CC(=O)N1CCC(C(=O)NC(Cn2nccn2)c2ccccc2)CC1 (centres undefined) | 0.87 ± 0.05 | 1.06 ± 0.09 | 1.05 ± 0.082 | 1.04 ± 0.051 | 1.34 ± 0.25 | 1.56 ± 0.46 | 0.935 (active)
5 | N#Cc1cc(-c2n[nH]c(-c3ccncc3)n2)ccn1 | 0.998 ± 0.19 | 1.06 ± 0.32 | 0.958 ± 0.077 | 0.891 ± 0.035 | 1.13 ± 0.25 | 1.12 ± 0.28 | 1 (active)
6 | O=S(=O)(Nc1cccc2cccnc12)c1ccccc1 | 0.961 ± 0.13 | 0.597 ± 0.097 | 0.659 ± 0.053 | 1.04 ± 0.081 | 5.63 ± 1 | 1.32 ± 0.29 | 0.745 (active)
7 | O=c1c(CN2CCC(O)(c3ccc(Br)cc3)CC2)coc2ccccc12 | 0.712 ± 0.056 | 0.953 ± 0.059 | 1.07 ± 0.066 | 0.676 ± 0.032 | 1.07 ± 0.14 | 0.85 ± 0.12 | 1.01 (active)
8 | O=S(=O)(Cc1cccc(F)c1)N1C2CCC1CC(Oc1cccnc1)C2 (centres undefined) | 1.18 ± 0.07 | 1.1 ± 0.099 | 1.04 ± 0.054 | 0.986 ± 0.04 | 1.06 ± 0.052 | 1.04 ± 0.1 | 1 (active)
9 | Cc1ccc(=O)n(-c2ccccc2)c1 | 0.979 ± 0.079 | 0.981 ± 0.098 | 0.968 ± 0.038 | 0.979 ± 0.077 | 0.975 ± 0.13 | 0.976 ± 0.092 | 1 (active)
10 | NCCCC(=O)O | 1.18 ± 0.28 | 0.974 ± 0.1 | 1.01 ± 0.083 | 0.981 ± 0.04 | 1.3 ± 0.19 | 1.3 ± 0.14 | 0.995 (active)
11 | OC1C=C2CCN3Cc4cc5c(cc4C(C1O)C23)OCO5 (centres undefined) | 1.1 ± 0.099 | 0.352 ± 0.029 | 1.35 ± 0.14 | 0.678 ± 0.062 | 0.751 ± 0.072 | 1.04 ± 0.19 | 0.71 (active)
12 | COc1ccc(N(CC(=O)N2CCc3ccccc3C2)S(C)(=O)=O)cc1Cl | 1.18 ± 0.12 | 1.05 ± 0.077 | 0.987 ± 0.059 | 1.06 ± 0.033 | 1.52 ± 0.12 | 1.11 ± 0.13 | 1.01 (active)
13 | O=C(CSC1CCCCC1)Nc1ccc(Br)cc1 | 1 ± 0.33 | 0.949 ± 0.07 | 1.1 ± 0.07 | 0.671 ± 0.022 | 1.06 ± 0.12 | 1.12 ± 0.14 | 0.962 (active)
14 | CNC(=O)c1ccc2cc(C3(O)CCn4cncc43)ccc2c1 (centres undefined) | 0.99 ± 0.15 | 0.866 ± 0.28 | 0.937 ± 0.052 | 0.932 ± 0.04 | 0.964 ± 0.22 | 0.945 ± 0.17 | 0.995 (active)
15 | Cc1cc2c(C)cc[n+](CCCS(=O)(=O)[O-])c2cc1C | 0.942 ± 0.078 | 1.05 ± 0.066 | 0.918 ± 0.059 | 0.946 ± 0.038 | 1.42 ± 0.09 | 1.3 ± 0.22 | 1 (active)
16 | COc1ccc(-c2csc(NC(=O)C3CC3)n2)cc1 | 1.1 ± 0.064 | 0.958 ± 0.078 | 1.05 ± 0.032 | 0.876 ± 0.032 | 1.05 ± 0.08 | 1.13 ± 0.26 | 0.988 (active)
17 | COC(=O)NN=Cc1cccs1 | 1.04 ± 0.19 | 1.05 ± 0.084 | 0.974 ± 0.11 | 0.987 ± 0.031 | 1 ± 0.096 | 1.22 ± 0.21 | 0.997 (active)
18 | C=CC(=O)Nc1cccc(Oc2nc(Nc3ccc(N4CCN(C)CC4)cc3)nc3ccsc23)c1 | 0.0541 ± 0.0029 | 0.0574 ± 0.0052 | 0.184 ± 0.036 | 0.0243 ± 0.0019 | 0.0856 ± 0.0056 | 0.0904 ± 0.035 | 0.0526 (inactive)
19 | Cc1cccc(C(=O)N2N=C(C3CCCCC3)CC2(O)C(F)(F)F)c1O (centres undefined) | 0.735 ± 0.057 | 0.839 ± 0.064 | 0.955 ± 0.089 | 0.939 ± 0.046 | 1.4 ± 0.093 | 1.52 ± 0.14 | 1.01 (active)
20 | N#Cc1nc(-c2ccc(COc3ccccc3)o2)oc1N1CCc2ccccc2C1 | 0.987 ± 0.049 | 1.13 ± 0.089 | 0.896 ± 0.05 | 0.964 ± 0.078 | 1 ± 0.16 | 0.989 ± 0.38 | 1.01 (active)
21 | Cc1ccc(NC(=O)c2ccccc2Oc2ccccc2)cc1 | 0.689 ± 0.055 | 1.1 ± 0.097 | 1.24 ± 0.059 | 0.881 ± 0.08 | 1.09 ± 0.14 | 1.76 ± 0.41 | 1 (active)
22 | CN1CCN(c2nc(C3=C(c4c[nH]c5ccccc45)C(=O)NC3=O)c3ccccc3n2)CC1 | 0.748 ± 0.034 | 0.961 ± 0.081 | 1.21 ± 0.071 | 0.798 ± 0.041 | 1.14 ± 0.24 | 1.17 ± 0.32 | 0.988 (active)
23 | CC[C@@]1(O)C(=O)OCc2c1cc1n(c2=O)Cc2cc3c(CN(C)C)c(O)ccc3nc2-1 [Prestw-1196] | 2.33 ± 0.13 | 1.27 ± 0.08 | 2.43 ± 0.16 | 2.88 ± 0.099 | 3.79 ± 0.35 | 3.07 ± 0.43 | 0.689 (inactive)
24 | CCCNS(=O)(=O)Nc1ncnc(OCCOc2ncc(Br)cn2)c1-c1ccc(Br)cc1 | 0.775 ± 0.21 | 0.995 ± 0.074 | 1.16 ± 0.1 | 0.417 ± 0.047 | 0.383 ± 0.083 | 0.465 ± 0.062 | 0.953 (active)
25 | COc1ccc([N+](=O)[O-])cc1NC(=O)c1ccccc1SC | 0.656 ± 0.079 | 0.705 ± 0.14 | 0.88 ± 0.086 | 0.945 ± 0.031 | 1.03 ± 0.23 | 1.17 ± 0.33 | 0.987 (active)
26 | N#Cc1c(NC(=O)c2cccc3ccccc23)sc2c1CCCC2 | 1.67 ± 0.13 | 0.863 ± 0.073 | 1.14 ± 0.12 | 0.616 ± 0.019 | 1.35 ± 0.18 | 1.48 ± 0.23 | 0.879 (active)
27 | CN(C)CCS(=O)c1ccccc1 (centres undefined) | 0.955 ± 0.08 | 0.907 ± 0.071 | 1.16 ± 0.21 | 0.983 ± 0.038 | 1.32 ± 0.23 | 1.39 ± 0.27 | 1.04 (active)
